Compound activity as filed in PubChem.
IL-1B inflam inh – inflammasome signaling inhibition, IL-1 beta readout; THP-1 LPS/ATP IL-1B secretion, AlphaLISA, 16 h; stronger effect = lower value; activity change, % at 57.5 µM; 360,000 tested, 4.7% active; AID 743279; in the data active = activity change below about -50%; inconclusive = mostly about -30% to -49%
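THP-1 cells pretreated 1 hr with compounds (up to 57.5 uM final), then stimulated with LPS (250 ng/mL final) plus ATP (1.25 mM final); secreted IL-1B measured by AlphaLISA after 16 hr, decreased signal indicating inhibition.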
DT40 TDP1 CPT – DT40-hTDP1 cell growth loss with CPT; AID 686979; chicken DT40 Tdp1-/-;hTDP1 cells + 20 nM CPT, ATP luminescence, 48 h; 420,000 tested, 12% active; Potency, µM (top dose mostly 46.2 µM), actives largely listed as inhibitors; also: nearly all actives have a fitted effect of over 55% in size
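Cell growth measured by CellTiter-Glo luminescence after a minimum 48 h, 37 C compound exposure with 20 nM CPT in Tdp1-knockout DT40 cells stably expressing hTDP1, seeded 400/well; qHTS titration format.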
TDP1 cell noCPT – qHTS for Inhibitors of human tyrosyl-DNA phosphodiesterase 1 (TDP1): qHTS in cells in absence of CPT. DT40 Tdp1-/- hTDP1 cells, no CPT, ATP luminescence, 48 h. Potency, µM (top dose mostly 46.2 µM), most hits filed as inhibitors. 420,000 tested, 15% active; also: nearly all actives have a fitted effect of over 55% in size
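Compound effects on proliferation are scored in DT40 Tdp1-/-;hTDP1 cells in the absence of CPT. ATP levels (CellTiter-Glo luminescence) are recorded after a ≥48 hr, 37 °C incubation.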
TDP1 block – blocks human tyrosyl-DNA phosphodiesterase 1; Q9NUW8; recombinant TDP1, AlphaScreen DNA substrate cleavage; Potency, µM (top dose mostly 130 µM), usual class: inhibitors; 350,000 tested, 0.28% active; also: nearly all actives have a fitted effect of over 40% in size
Target sequence (Q9NUW8 whole entry, looked up): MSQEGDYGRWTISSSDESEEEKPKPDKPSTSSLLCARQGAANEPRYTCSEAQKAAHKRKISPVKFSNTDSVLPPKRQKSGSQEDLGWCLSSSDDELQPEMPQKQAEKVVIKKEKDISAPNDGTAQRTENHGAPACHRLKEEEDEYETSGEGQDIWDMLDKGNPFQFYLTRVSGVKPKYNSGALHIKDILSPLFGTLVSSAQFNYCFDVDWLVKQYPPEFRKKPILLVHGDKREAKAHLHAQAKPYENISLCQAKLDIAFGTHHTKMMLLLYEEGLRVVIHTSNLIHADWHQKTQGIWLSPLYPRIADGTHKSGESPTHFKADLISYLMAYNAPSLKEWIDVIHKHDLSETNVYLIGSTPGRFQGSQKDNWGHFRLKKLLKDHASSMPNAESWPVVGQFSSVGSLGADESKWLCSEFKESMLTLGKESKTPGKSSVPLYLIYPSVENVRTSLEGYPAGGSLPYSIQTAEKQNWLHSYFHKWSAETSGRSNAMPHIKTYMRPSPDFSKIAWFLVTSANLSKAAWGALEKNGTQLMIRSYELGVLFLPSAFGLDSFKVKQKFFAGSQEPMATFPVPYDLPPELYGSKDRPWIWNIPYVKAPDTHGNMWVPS
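Tdp1 1 nM final; 15 min RT w/ cpd; substrate 15 nM, 5 min; beads 10 ug/ml, 10 min; AlphaScreen read. Neg ctrl: no enzyme.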
CtBP-E1A blk – blocks the CtBP interaction with E1A; AlphaScreen GST-E1A/His-CtBP binding, 1536-well; stronger effect = lower value; activity change, % (test concentration not listed); 340,000 tested, 0.49% active; in the data active = activity change below about -65%; inconclusive = mostly about -30% to -63%
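Protein mix (5X: 125 nM each GST-E1A, His-CtBP) was incubated with pinned compound 2 h at 37 deg C in dark, in 50 mM Tris pH 8.0 buffer with 300 mM NaCl. Glutathione donor and nickel acceptor beads followed; AlphaScreen signal read after 1 h.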
Six1-Eya2 inh – inhibitors of human Six1/Eya2 interaction | activity change, % (concentration not given with the values) | Q15475+O00167 | 360,000 tested, 0.56% active | AlphaScreen GST-Six1/His-Eya2 binding, biochemical; stronger effect = lower value; in the data active = activity change below about -65%; inconclusive = mostly about -30% to -63%
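AlphaScreen luminescence read after one hour at 37 °C in darkness. Pin-transferred compounds met GST-Six1 and His-Eya2 protein (5X stock 250 nM/500 nM) plus glutathione donor and Ni-chelate acceptor beads (5X, 50 ug/mL).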
A number is an active result; i = inactive; ? = inconclusive; nt = not tested or not shown; [ ] = another dose, or the depositor's remark. Sampled rows, rich in hits. Any-hit rate of the full collection: about 18%. Unless noted, calls follow the shape of the dose curve; as a rule, active = well fitted curve in the direction sought with a large enough effect; inconclusive = small, poorly fitted or top-dose-only effect, or another doubt; inactive = no such curve, though single readings can be large; an effect the other way counts as inactive or inconclusive.

SMILES	IL-1B inflam inh	DT40 TDP1 CPT	TDP1 cell noCPT	TDP1 block	CtBP-E1A blk	Six1-Eya2 inh
CC(C)N(C)c1ncnc2c1ncn2[C@H]1CN(Cc2ccc(-c3ccccc3)cc2)C[C@@H](CO)O1	i	7.3µM	6.5µM	nt	i	i
C=CCNC(=O)CN1C(=O)c2cccc3cccc1c23	i	i	i	nt	i	i
COc1ccc(C(O)(CCC(C)C)C(CN2CCOCC2)c2ccc(Cl)cc2)cc1 (configuration not stated)	-81	?	15µM	nt	i	i
CCOc1ncccc1C(=O)NNC(=O)c1ccccc1-n1cccc1	i	i	i	i	?	i
CCC12CC1(C(=O)OC)C(=O)N1CCc3c([nH]c4ccccc34)C12 (configuration not stated)	-58.9	i	i	nt	i	i
COc1cc2c(cc1NC(=O)COCC(=O)O)oc1ccccc12	i	i	i	nt	i	i
CCCCNC(=O)[C@@H](c1ccccc1)N1Cc2ccccc2C1=O	nt	i	i	i	nt	nt
C=CCN(c1ccc(C(=O)Nc2cccc([N+](=O)[O-])c2)cc1)S(C)(=O)=O	i	i	?	i	nt	i
CCCCCC(=O)Nc1cccc(C2=NOC3(C2)C[C@@H](C(N)=O)N(C(=O)CC(c2ccccc2)c2ccccc2)C3)c1 (some centres not stated)	i	23.1µM	?	i	nt	i
CCOC(=O)c1c(C)[nH]c(C)c1C(=O)CSc1nc2ccccc2[nH]1	i	i	i	i	i	i
Clc1cc(Sc2ccc(Br)cc2)nnc1-c1ccccc1	i	?	29.1µM	i	i	i
CC1CCc2nn(CC(=O)NCc3ccc(F)cc3)cc2C1 (configuration not stated)	i	?	?	i	i	i
O=c1c2ccccc2sc2ccc(NCCCN3CCOCC3)cc12	i	?	23µM	nt	i	i
O=C1C(=NO)C(c2ccccc2)Oc2ccccc21 (configuration not stated)	-89.6	i	i	nt	i	i
Cn1c(CC(=O)NNC(=O)c2ccc(F)cc2Cl)nc2ccccc21	i	16µM	?	i	nt	i
NC(=S)NN=Cc1nccc2ccccc12	i	2.3µM	2.1µM	nt	-94	-81
COc1ccc(-c2cn[nH]c2-c2ccc(O)cc2O)cc1OC	i	i	?	nt	i	i
CCOC(=O)C1CCCN(C(=O)c2ccc3[nH]c4c(c3c2)CC(C)CC4)C1 (configuration not stated)	i	i	?	i	i	i
Cc1cc(C(=O)N2CCN(c3cccc(C)c3C)CC2)c2c(C)nn(-c3ccccc3)c2n1	nt	?	7.31µM	i	nt	nt
O=C(COc1ccccc1CNCc1ccccc1)Nc1ccccc1	i	?	18µM	i	i	i
CC(CCc1ccc(O)cc1)N(C)CCc1ccccc1 (configuration not stated)	i	i	i	i	i	i
CCN(CC)C(=O)[C@H]1CC(CC(=O)NCC23CC4CC(CC(C4)C2)C3)C(=O)N2CCc3c([nH]c4ccccc34)[C@]12C (some centres not stated)	?	16µM	8.2µM	i	i	i
COC(=O)c1cccc(NC(=O)c2nn(C)c(=O)c3ccccc23)c1	i	23.1µM	8.2µM	i	-84.5	-82.9
Cc1ccc(NC(=O)CN(C)C(=O)c2ccccc2Sc2ccccc2C#N)cc1	i	?	14.6µM	i	i	i
Cc1ccc(CN2CCNC(=O)C2CC(=O)N(C)CCc2cnn(C)c2)cc1 (configuration not stated)	i	i	i	i	i	i
SMILES	IL-1B inflam inh	DT40 TDP1 CPT	TDP1 cell noCPT	TDP1 block	CtBP-E1A blk	Six1-Eya2 inh
Cc1c(Cl)cccc1NC(=O)CSc1nc(=O)n(Cc2ccco2)c2c1CCC2	nt	20.6µM	?	i	nt	nt
O=C(NCCCO)c1cc2c([nH]c3ccccc32)c(-c2ccccc2)n1	-88	15µM	13µM	nt	i	i
Cc1ccc(NC(=O)c2ccc(NCCN)c([N+](=O)[O-])c2)cc1Cl	i	?	21µM	i	?	i
COC(=O)c1cn(CC(C)n2c(=O)c3ccccc3n2Cc2cc(C(C)C)no2)nn1 (configuration not stated)	i	i	i	nt	i	i
Cn1c(=O)c2c(SCC(N)=O)nc(CC(C)(C)C)nc2n(C)c1=O	i	i	?	i	i	i
COc1ccc(-c2nnn3c2nc(NCc2ccc(C)cc2)c2ccccc23)cc1	nt	i	i	i	nt	nt
O=C(NNC(=O)c1cc2ccccc2cc1O)c1cccs1	i	23µM	?	nt	i	i
C=C1C(=O)O[C@@H]2[C@@H]1CC/C(C)=C\CC[C@@]1(C)O[C@H]21	nt	nt	nt	i[21 µM]	nt	nt
Cc1cccc(NC(=O)CCCn2c(C)c3cnn(-c4ccccc4)c(=O)c3c2C)c1C	nt	20.6µM	?	i	nt	nt
O=C(C1CCCN(S(=O)(=O)Cc2ccccc2)C1)N1CCC(Cc2ccccc2)CC1 (configuration not stated)	i	16.4µM	10.3µM	i	i	i
CCN(C(=O)Cn1c(=O)oc2cc(S(=O)(=O)N3CCCCCC3)ccc21)c1cccc(C)c1	nt	?	21µM	i	nt	nt
CN(C(=O)COC(=O)C1CCN(S(=O)(=O)c2ccc3c(c2)OCCO3)CC1)C1CCCCC1	i	i	i	nt	i	i
Cc1noc(C)c1C(=O)Nc1ccccc1N1CCCC1	i	?	?	i	i	i
COc1ccccc1CNC(=O)c1ccc2c(c1)sc1nc(-c3ccc(F)cc3)cn12	nt	7.31µM	8.2µM	i	nt	nt
CCn1nc(NS(=O)(=O)c2ccc([N+](=O)[O-])cc2)c2cc3ccc(C)cc3nc21	i	i	?	i	nt	?
COc1ccccc1C(CNC(=O)CNC(=O)c1ccc(Cl)c(Cl)c1)N1CCCC1 (configuration not stated)	i	i	16µM	i	i	i
O=C1C(=O)N(CCN2CCOCC2)C(c2ccc(F)cc2)/C1=C(/O)c1ccc(S(=O)(=O)N2CCOCC2)cc1 (configuration not stated)	i	i	i	i	i	i
Cc1c(Cl)cccc1NC(=O)CSC(C)c1nc2ccccc2c(=O)[nH]1 (configuration not stated)	i	i	i	i	i	i
COc1cccc(C2C=C(c3ccc(OC)cc3OC)Nc3nnnn32)c1 (configuration not stated)	i	?	16.4µM	i	i	i
O=C(NC1(Cc2ccccc2)CCN(Cc2ccc(-c3ccccc3)cc2)C1=O)c1ccccc1 (configuration not stated)	i	21µM	23µM	i	i	i
COC(=O)c1cc(-c2ccccc2)sc1NC(=O)CN1C(=O)c2ccccc2C1=O	-62	i	i	i	i	i
CC(OC(=O)c1ccccc1C(=O)O)c1ccccc1 (configuration not stated)	i	i	i	nt	i	i
O=C(/C(=C\c1ccccc1)c1nc2ccccc2[nH]1)c1ccc(Cl)cc1	-100	7.3µM	6.5µM	i	i	i
